Experimental data: PubChem BioAssay (NCATS)
Inconclusive results are not listed. The source made the active and inactive calls. Calls come from the whole dose curve; as a rule, active = well fitted cell-killing curve with a large enough effect; inconclusive = small, poorly fitted or top-dose-only effect, or effect the other way; inactive = flat fitted curve, though single readings scatter.
Potency is the fitted concentration of half-maximal effect.

Test: MultiTox-Fluor Cytotoxicity Assay - LYMP1-001 - Dead Cells (AID 946);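 for cytotoxicity (dead cells): 0% = DMSO and 100% = tetraoctylammonium bromide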
Conditions: LYMP1-001 lymphoblastoid cells, dead-cell protease fluorescence; series mostly up to 92.2 µM; cytotoxicity (dead cells): at the top concentration
Excerpt: NIH Chemical Genomics Center [NCGC]
NIH Molecular Libraries Screening Centers Network [MLSCN]
National Institutes of Environmental Health Sciences [NIEHS]
National Toxicology Program [NTP]
We have developed a 1536-well cell-based assay for quantitative high throughput screening (qHTS) against a number of cell lines to determine in vitro cytotoxicity of small molecules. This particular assay uses a human lymphoblastoid cell line (LYMP1-001) purchased from Coriell Institute for Medical Research.
NCGC Assay Protocol Summary:
The MultiTox-Fluor Cytotoxicity Assay (Promega) is a homogeneous method to simultaneously measure the relative number of live and dead cells in culture by detecting changes in cell membrane integrity. There are two fluorogenic peptide substrates in the assay reagent. Viable cells are determined when the cell-permeant substrate (GF-AFC) enters the cell and is cleaved by protease from live cells resulting in liberated fluorophore. This live-cell protease activity restricted to viable cells is proportional to cell number. The dead cells are determined by using fluorogenic cell-impermeant peptide substrate (bis-AAF-R110) which cleaved by dead cell proteases leaking from damaged cell membrane.
Using the MultiTox-Fluor Cytotoxicity Assay, the relative number of dead cells was measured in the lymphoblastoid cell line with complete culture medium following compound treatment for 16 hours. The assay was performed in opaque black Kalypsys 1536-well plates. In the screen, tetraoctylammonium bromide was used as positive control. Library compounds were measured for their ability to cause acute toxicity in the cell line, as reflected by an increase in dead cell protease activity, in a concentration-dependent manner. Data were normalized to the controls for basal activity (DMSO only) and 100% stimulation (15 uM tetraoctylammonium bromide). AC50 values were determined from concentration-response data modeled with the standard Hill equation.
qHTS protocol for MultiTox-Fluor Cytotoxicity assay
[Step] [Parameter] [Value] [Description]
1. Reagent; 5 uL; 2500 lymphoblastoid cells/well
2. Time; 5 hr; 37 C incubation
4. Controls; 23 nL; Tetraoctylammonium bromide 6.4pM to 92 uM
5. Time; 16 hr; 37 C incubation
6. Reagent; 5 uL; MuliTox-Fluor Assay reagent
7. Time; 60 min; Room Temperature
8. Detection; dead-cell fluorescence (Ex/Em=485/520); EnVision plate reader
Keywords: cytotoxicity, lymphoblastoid cell line, fluorescence, NTPHTS, NTPHTS_NCGC, NIEHS, EPA, DSSTox, MLSMR, MLSCN, NIH Roadmap, qHTS, NCGC
With Oc1cccc(O)c1O the “cytotoxicity (dead cells)” value was -8.02% (inactive). With OCC(O)CO the Potency was “inactive”. In the case of O=P(O)(O)O, the “cytotoxicity (dead cells)” value is reported as -11.3% (inactive). In the case of C=C1C(CCl)(CCl)C2(Cl)C(Cl)C(Cl)C1(Cl)C2(Cl)Cl (stereo unspecified), the Potency is reported as 50.1 µM (active). In the case of c1ccc2ccccc2c1, the “cytotoxicity (dead cells)” value is reported as -3.04% (inactive). For CCOC(C)OCC, the “cytotoxicity (dead cells)” value was -5.19% (inactive). For O.O.O.O.O.O.O.O=S(=O)([O-])[O-].[Co+2], the “cytotoxicity (dead cells)” value was -13.3% (inactive). In the case of CC1=CCC2CC1C2(C)C (stereo unspecified), the “cytotoxicity (dead cells)” value is reported as -4.34% (inactive). For CC/C=C\C/C=C\C/C=C\CCCCCCCC(=O)O, the “cytotoxicity (dead cells)” value was 5.75% (inactive). With [O-][N+](=Nc1ccccc1)c1ccccc1 the “cytotoxicity (dead cells)” value was -15.3% (inactive). In the case of CO/N=C(/C(=O)N[C@@H]1C(=O)N2C(C(=O)O)=C(COC(N)=O)CS[C@H]12)c1ccco1, the “cytotoxicity (dead cells)” value is reported as -6.28% (inactive). With C[C@H](CCC(=O)O)[C@H]1CC[C@H]2[C@@H]3CC[C@@H]4C[C@H](O)CC[C@]4(C)[C@H]3C[C@H](O)[C@]12C the “cytotoxicity (dead cells)” value was 10% (inactive). For CC(C)O, the “cytotoxicity (dead cells)” value was -6.33% (inactive). With OC[C@H]1O[C@@H]2O[C@H]3[C@H](O)[C@@H](O)[C@@H](O[C@H]4[C@H](O)[C@@H](O)[C@@H](O[C@H]5[C@H](O)[C@@H](O)[C@@H](O[C@H]6[C@H](O)[C@@H](O)[C@@H](O[C@H]7[C@H](O)[C@@H](O)[C@@H](O[C@H]1[C@H](O)[C@H]2O)O[C@@H]7CO)O[C@@H]6CO)O[C@@H]5CO)O[C@@H]4CO)O[C@@H]3CO the “cytotoxicity (dead cells)” value was -0.0832% (inactive). In the case of NC(N)=O, the “cytotoxicity (dead cells)” value is reported as 5.65% (inactive). For CC1=CC(=O)NS(=O)(=O)O1, the “cytotoxicity (dead cells)” value was -2.79% (inactive). In the case of OB(O)O, the “cytotoxicity (dead cells)” value is reported as -13.2% (inactive). In the case of Nc1ccc(N=Nc2ccccc2)c(N)n1, the “cytotoxicity (dead cells)” value is reported as -0.471% (inactive). In the case of NCCN, the “cytotoxicity (dead cells)” value is reported as 2.67% (inactive). For CCCCO, the Potency was “inactive”. In the case of CC(C)(C)CC(C)(C)c1ccc(OCCO)cc1, the “cytotoxicity (dead cells)” value is reported as 0.628% (inactive). With CO the “cytotoxicity (dead cells)” value was 8.29% (inactive). In the case of OCl, the “cytotoxicity (dead cells)” value is reported as 0.802% (inactive). In the case of Cc1ncc[nH]1, the “cytotoxicity (dead cells)” value is reported as -6.24% (inactive). For Cc1ccc(S(=O)(=O)O)cc1C, the “cytotoxicity (dead cells)” value was -3.11% (inactive). With C[C@H]1O[C@@H](O[C@H]2[C@@H](O)C[C@H](O[C@H]3[C@@H](O)C[C@H](O[C@H]4CC[C@@]5(C)[C@H](CC[C@@H]6[C@@H]5C[C@@H](O)[C@]5(C)[C@@H](C7=CC(=O)OC7)CC[C@]65O)C4)O[C@@H]3C)O[C@@H]2C)C[C@H](O)[C@@H]1O the Potency was 0.794 µM (active). In the case of Oc1ccc(/C=C/c2cc(O)cc(O)c2)cc1, the “cytotoxicity (dead cells)” value is reported as 8.21% (inactive). With C/C=C/C=C/C(=O)O the “cytotoxicity (dead cells)” value was -1.28% (inactive). With CCCCC the “cytotoxicity (dead cells)” value was -28.2% (inactive). In the case of ClC(Cl)Cl, the “cytotoxicity (dead cells)” value is reported as -9.97% (inactive). For CC[C@H]1OC(=O)[C@H](C)[C@@H](O[C@H]2C[C@@](C)(OC)[C@@H](O)[C@H](C)O2)[C@H](C)[C@@H](O[C@@H]2O[C@H](C)C[C@H](N(C)C)[C@H]2O)[C@](C)(O)C[C@@H](C)CN(C)[C@H](C)[C@@H](O)[C@]1(C)O, the “cytotoxicity (dead cells)” value was 11% (inactive). With OCc1ccccc1 the “cytotoxicity (dead cells)” value was 0.39% (inactive). For Nc1nccs1, the “cytotoxicity (dead cells)” value was -17.5% (inactive). With Nc1ncnc2c1ncn2[C@H]1CC[C@@H](CO)O1 the “cytotoxicity (dead cells)” value was -1.63% (inactive). For C[C@H](CCC(=O)O)[C@H]1CC[C@H]2[C@@H]3[C@H](O)C[C@@H]4C[C@H](O)CC[C@]4(C)[C@H]3C[C@H](O)[C@]12C, the “cytotoxicity (dead cells)” value was 11.7% (inactive). In the case of COC(=O)c1ccccc1O, the “cytotoxicity (dead cells)” value is reported as -24.1% (inactive).
